Laboratory results from PubChem BioAssay (Tox21).
Unmarked numbers belong to inactive results. Results filed as inconclusive are left out. Where a call stands in place of a potency, no number is given. Calls of active or inactive are those of the source. Unless noted, calls follow the shape of the dose curve; as a rule, active = well fitted curve in the direction sought with a large enough effect in the repeat runs; inconclusive = weak or mixed curves; inactive = no such curve, though single readings can be large; an effect the other way counts as inactive or inconclusive.

Experiments:
[1] = qHTS assay for small molecule agonists of the p53 signaling pathway (AID 651631; calls by dose curve; also: nearly all actives have a fitted effect of over 15% in size; also: potency is read from the fitted curve at half-maximal effect)
Procedure, shortened: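 Fluorescence intensity from cleaved LiveBLAzer B/G substrate (2 h, room temperature) served as the signal. Beforehand, HCT-116 reporter cells bearing p53 response elements were treated 16 h at 37 °C with DMSO-dissolved compounds.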

[2] = qHTS assay for small molecules that induce genotoxicity in human embryonic kidney cells expressing luciferase-tagged ATAD5 (AID 651632); also: nearly all actives have a fitted effect of over 15% in size
Procedure, shortened: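 A rise in luciferase signal from ATAD5-tagged HEK293T cells marks genetic stress. Cells were exposed to compounds for 16 hr at 37C, 5% CO2, then luciferase was quantified after a 30 min room-temperature incubation with Amplite.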

[3] = qHTS assay for small molecule agonists of the p53 signaling pathway - cell viability (AID 651633; calls by dose curve; also: nearly all actives have a fitted effect of over 30% in size; also: potency is read from the fitted curve at half-maximal effect)
Procedure, shortened: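 Viability counter-read: CellTiter-Glo luminescence (30 min, room temperature) in the same p53RE-bla plates. These plates had been exposed to compounds for 16 h at 37 C.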

[4] = qHTS assay for small molecules that induce genotoxicity in human embryonic kidney cells expressing luciferase-tagged ATAD5 - cell viability (AID 651634; calls by dose curve; also: nearly all actives have a fitted effect of over 25% in size; also: potency is read from the fitted curve at half-maximal effect)
Procedure, shortened: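 Cytotoxicity counter-readout: after 15.5 hr compound treatment at 37C, live-cell protease activity in ATAD5-luciferase HEK293T cells measured by CellTiter-Fluor fluorescence, 30 min development at 37C.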

[5] = qHTS assay for small molecule disruptors of the mitochondrial membrane potential - cell viability (AID 720634; calls by dose curve;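 also: human HepG2 liver cancer cells; series mostly up to about 83 µM; nearly all actives have a fitted effect of over 20% in size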)
Procedure, shortened: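 Cytotoxicity was quantified from ATP content by CellTiter-Glo luminescence in the same wells as the MMP dye read-out. HepG2 (2,000 cells/well) were plated overnight and exposed to compounds for 1 hr at 37 C.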

[6] = qHTS assay for small molecule disruptors of the mitochondrial membrane potential (AID 720635); also: potency is read from the fitted curve at half-maximal effect
Procedure, shortened: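 Mitochondrial membrane potential tracked with Mito-MPS dye, red aggregates (ex 540/em 590 nm) against green monomers (ex 490/em 535 nm). Compound treatment 1 hr at 37C, dye 30 min in HepG2.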

[7] = qHTS assay to test for compound auto fluorescence at 590 nm (red) in HepG2 cells (AID 720674)
Procedure, shortened: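 1 hr compound incubation on HepG2 cells, 37 C, 5% CO2; plate read ex 540 nm / em 590 nm; intensities reported as Rose Bengal sodium equivalents.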

[8] = qHTS assay to test for compound auto fluorescence at 535 nm (green) in HepG2 cells (AID 720675)
[9] = qHTS assay to test for compound auto fluorescence at 460 nm (blue) in HEK293 cells (AID 720678)
Procedure, shortened: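 HEK293 cells (2,000/well, medium with 10% dialyzed FBS) attached 4-5 hr, then exposed to compound overnight at 37C, 5% CO2. Blue fluorescence read at 405/460 nm, with triamterene as reference fluorophore.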

[10] = qHTS assay to test for compound auto fluorescence at 590 nm (red) in HEK293 cells (AID 720679)
Procedure, shortened: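 HEK293 cells (2,000/well, 10% dialyzed FBS) attached 4-5 hr, then dosed with compound or DMSO and incubated overnight at 37C, 5% CO2. Red fluorescence read at 540/590 nm, Rose Bengal sodium as reference fluorophore.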

[11] = qHTS assay to test for compound auto fluorescence at 535 nm (green) in HEK293 cells (AID 720680)
[12] = qHTS assay to test for compound auto fluorescence at 460 nm (blue) in HEK293 cell free culture (AID 720681)
Procedure, shortened: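 Blue fluorescence (Ex 405/Em 460 nm, triamterene-equivalent) was read immediately after pin transfer of compound or DMSO into medium (DMEM, 10% FBS) without cells.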

[13] = qHTS assay to test for compound auto fluorescence at 535 nm (green) in HEK293 cell free culture (AID 720682)
Procedure, shortened: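 Intrinsic compound fluorescence is measured in culture medium containing 10% FBS, with excitation at 485 nm and detection at 535 nm, referenced to fluorescein.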

[14] = qHTS assay to test for compound auto fluorescence at 590 nm (red) in HEK293 cell free culture (AID 720683)
Procedure, shortened: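 Red-channel autofluorescence of compounds in culture medium (DMEM, 10% FBS), no cells, measured at 540/590 nm. Rose Bengal sodium is the reference fluorophore for equivalence.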

[15] = qHTS assay to test for compound auto fluorescence at 590 nm (red) in HepG2 cell free culture (AID 720684)
Procedure, shortened: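 Cell-free; medium MEM + 10% FBS; compound or DMSO added by pintool; read Ex 540/Em 590 nm; Rose Bengal sodium as red reference fluorophore.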

[16] = qHTS assay to test for compound auto fluorescence at 460 nm (blue) in HepG2 cell free culture (AID 720685)
Procedure, shortened: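 Cell-free plates of MEM plus 10% FBS received 23 nL compound or DMSO vehicle; blue-channel (405/460 nm) intensity scored against triamterene as reference fluorophore.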

[17] = qHTS assay to test for compound auto fluorescence at 535 nm (green) in HepG2 cell free culture (AID 720686)
[18] = qHTS assay to test for compound auto fluorescence at 460 nm (blue) in HepG2 cells (AID 720687)
Procedure, shortened: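 Blue-channel autofluorescence (Ex/Em 405/460 nm, triamterene-equivalent) was measured after 1 hr compound exposure at 37 C, 5% CO2. Cells were HepG2, plated overnight at 37 C in MEM plus 10% FBS.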

[19] = molecular target: Glucocorticoid receptor (Homo sapiens) (UniProt P04150); assay: qHTS assay to identify small molecule agonists of the glucocorticoid receptor (GR) signaling pathway (AID 720691; active = well fitted activation curve with a large enough effect in the signal ratio in the repeat runs, not every such curve was filed as active; the % refers to the signal ratio)
Glucocorticoid receptor (Homo sapiens), sequence (P04150 whole entry, looked up): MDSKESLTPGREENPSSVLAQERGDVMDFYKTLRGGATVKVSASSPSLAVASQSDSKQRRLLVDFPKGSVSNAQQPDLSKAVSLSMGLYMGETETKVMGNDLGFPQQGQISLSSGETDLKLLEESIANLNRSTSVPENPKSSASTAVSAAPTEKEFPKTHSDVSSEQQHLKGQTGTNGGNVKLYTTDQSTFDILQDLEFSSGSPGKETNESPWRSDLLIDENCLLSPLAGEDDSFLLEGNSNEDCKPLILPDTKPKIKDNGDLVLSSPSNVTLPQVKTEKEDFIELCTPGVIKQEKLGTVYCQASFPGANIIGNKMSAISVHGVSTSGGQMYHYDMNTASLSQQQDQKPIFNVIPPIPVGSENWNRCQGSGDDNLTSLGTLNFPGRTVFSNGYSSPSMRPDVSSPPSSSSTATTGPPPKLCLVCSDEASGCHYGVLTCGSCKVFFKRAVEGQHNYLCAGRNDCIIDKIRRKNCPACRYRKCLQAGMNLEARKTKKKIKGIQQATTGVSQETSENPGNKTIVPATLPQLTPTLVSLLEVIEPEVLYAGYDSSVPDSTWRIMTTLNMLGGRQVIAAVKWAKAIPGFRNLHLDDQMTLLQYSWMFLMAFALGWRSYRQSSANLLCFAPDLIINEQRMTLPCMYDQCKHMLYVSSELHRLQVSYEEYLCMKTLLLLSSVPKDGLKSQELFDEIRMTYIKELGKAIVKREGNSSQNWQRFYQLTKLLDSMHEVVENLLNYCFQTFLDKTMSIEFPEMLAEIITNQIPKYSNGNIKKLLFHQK
Procedure, shortened: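 Agonist-mode qHTS in HeLa cells stably expressing a glucocorticoid-response-element beta-lactamase reporter. Fluorescence intensity read with FRET substrate (2 h, room temperature) after 18 h compound treatment at 37 C.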

[20] = molecular target: Glucocorticoid receptor (Homo sapiens) (UniProt P04150); assay: qHTS assay to identify small molecule antagonists of the glucocorticoid receptor (GR) signaling pathway (AID 720692; active = well fitted inhibition curve with a large enough effect in the signal ratio in the repeat runs, not every such curve was filed as active; the % refers to the signal ratio)
Procedure, shortened: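 Inhibition of dexamethasone-driven (5 nM final) beta-lactamase expression was measured in GRE-reporter HeLa cells over 18 h at 37C. Fluorescence was read after 2 h with the B/G FRET substrate at room temperature.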

CS(=O)(=O)c1ccc([C@@H](C[C@H]2CCC(=O)C2)C(=O)Nc2cnccn2)cc1Cl
Potency [1]: inactive | Potency [2]: inactive | Potency [3]: inactive | Potency [4]: inactive | outcome [5]: inactive | Potency [6]: inactive | outcome [7]: inactive | outcome [8]: inactive | Potency [9]: inactive | outcome [10]: inactive | outcome [11]: inactive | Potency [12]: inactive | outcome [13]: inactive | outcome [14]: inactive | outcome [15]: inactive | Potency [16]: inactive | outcome [17]: inactive | Potency [18]: inactive | Potency [19]: inactive | Potency [20]: inactive

ClC1=C(Cl)C1(Cl)Cl
Potency [1]: inactive | Potency [2]: inactive | Potency [3]: inactive | Potency [4]: inactive | outcome [5]: inactive | Potency [6]: inactive | outcome [7]: inactive | outcome [8]: inactive | Potency [9]: inactive | outcome [11]: inactive | Potency [12]: inactive | outcome [13]: inactive | outcome [14]: inactive | outcome [15]: inactive | Potency [16]: inactive | outcome [17]: inactive | Potency [18]: inactive

CC(C)C(=O)OCCOc1ccccc1
Potency [1]: inactive | Potency [2]: inactive | Potency [3]: inactive | Potency [4]: inactive | outcome [5]: inactive | Potency [6]: inactive | outcome [7]: inactive | outcome [8]: inactive | Potency [9]: inactive | outcome [10]: inactive | Potency [12]: inactive | outcome [13]: inactive | outcome [14]: inactive | outcome [15]: inactive | Potency [16]: inactive | outcome [17]: inactive | Potency [18]: inactive | Potency [19]: inactive | Potency [20]: inactive

Cc1ccc2nc(N)[nH]c(=O)c2c1Sc1ccncc1
Potency [1]: 2660 nM (active) | Potency [2]: inactive | Potency [3]: 1880 nM (active) | Potency [4]: inactive | outcome [5]: inactive | Potency [6]: inactive | outcome [7]: inactive | outcome [8]: inactive | Potency [9]: inactive | outcome [10]: inactive | outcome [11]: inactive | Potency [12]: inactive | outcome [13]: inactive | outcome [14]: inactive | Potency [16]: inactive | outcome [17]: inactive | Potency [18]: inactive

COC(=O)CC(C(C)=O)C(=O)OC (stereo unspecified)
Potency [1]: inactive | Potency [2]: inactive | Potency [3]: inactive | Potency [4]: inactive | outcome [5]: inactive | Potency [6]: inactive | outcome [7]: inactive | outcome [8]: inactive | Potency [9]: inactive | outcome [10]: inactive | outcome [11]: inactive | Potency [12]: inactive | outcome [13]: inactive | outcome [14]: inactive | outcome [15]: inactive | Potency [16]: inactive | outcome [17]: inactive | Potency [18]: inactive | Potency [19]: inactive | Potency [20]: inactive

CN=C(N)NC(=O)Nc1c(C)cccc1C
Potency [1]: inactive | Potency [2]: inactive | Potency [3]: inactive | Potency [4]: inactive | outcome [5]: inactive | Potency [6]: inactive | outcome [7]: inactive | outcome [8]: inactive | Potency [9]: inactive | outcome [10]: inactive | outcome [11]: inactive | Potency [12]: inactive | outcome [13]: inactive | outcome [14]: inactive | outcome [15]: inactive | Potency [16]: inactive | outcome [17]: inactive | Potency [18]: inactive | Potency [19]: inactive | Potency [20]: inactive

COC(OC)OC
Potency [1]: inactive | Potency [2]: inactive | Potency [3]: inactive | Potency [4]: inactive | outcome [5]: inactive | Potency [6]: inactive | outcome [7]: inactive | outcome [8]: inactive | Potency [9]: inactive | outcome [10]: inactive | outcome [11]: inactive | Potency [12]: inactive | outcome [13]: inactive | outcome [14]: inactive | outcome [15]: inactive | Potency [16]: inactive | outcome [17]: inactive | Potency [18]: inactive | Potency [19]: inactive | Potency [20]: inactive

Cc1cn([C@H]2C[C@H](F)[C@@H](CO)O2)c(=O)[nH]c1=O
Potency [1]: inactive | Potency [2]: inactive | Potency [3]: inactive | Potency [4]: inactive | outcome [5]: inactive | Potency [6]: inactive | outcome [7]: inactive | outcome [8]: inactive | Potency [9]: inactive | outcome [10]: inactive | outcome [11]: inactive | Potency [12]: inactive | outcome [13]: inactive | outcome [14]: inactive | outcome [15]: inactive | Potency [16]: inactive | outcome [17]: inactive | Potency [18]: inactive | Potency [19]: inactive | Potency [20]: inactive

COC(CC(C)CCCC(C)(C)O)OC (stereo unspecified)
Potency [1]: inactive | Potency [2]: inactive | Potency [3]: inactive | Potency [4]: inactive | outcome [5]: inactive | Potency [6]: inactive | outcome [7]: inactive | outcome [8]: inactive | Potency [9]: inactive | outcome [11]: inactive | Potency [12]: inactive | outcome [13]: inactive | outcome [14]: inactive | outcome [15]: inactive | Potency [16]: inactive | outcome [17]: inactive | Potency [18]: inactive | Potency [19]: inactive | Potency [20]: inactive

O=C1c2ccccc2C(=O)c2c(O)ccc(O)c21
Potency [1]: inactive | Potency [2]: inactive | Potency [3]: inactive | Potency [4]: 54500 nM (active) | outcome [5]: inactive | Potency [6]: 3060 nM (active) | outcome [7]: inactive | outcome [8]: inactive | Potency [9]: inactive | outcome [10]: inactive | outcome [11]: inactive | Potency [12]: inactive | outcome [13]: inactive | outcome [14]: inactive | outcome [15]: inactive | Potency [16]: inactive | outcome [17]: inactive | Potency [18]: inactive | Potency [19]: inactive

Cc1ccc(NC(=O)N(C)C)cc1NC(=O)N(C)C
Potency [1]: inactive | Potency [2]: inactive | Potency [3]: inactive | Potency [4]: inactive | outcome [5]: inactive | Potency [6]: inactive | outcome [7]: inactive | outcome [8]: inactive | Potency [9]: inactive | outcome [10]: inactive | Potency [12]: inactive | outcome [13]: inactive | outcome [14]: inactive | Potency [16]: inactive | outcome [17]: inactive | Potency [18]: inactive | Potency [19]: inactive | Potency [20]: inactive

C=CC(=O)O
Potency [1]: inactive | Potency [2]: inactive | Potency [3]: inactive | Potency [4]: inactive | outcome [5]: inactive | Potency [6]: inactive | outcome [7]: inactive | outcome [8]: inactive | Potency [9]: inactive | outcome [10]: inactive | outcome [11]: inactive | Potency [12]: inactive | outcome [13]: inactive | outcome [14]: inactive | outcome [15]: inactive | Potency [16]: inactive | outcome [17]: inactive | Potency [18]: inactive | Potency [19]: inactive | Potency [20]: inactive

CCCCCCCC(=O)OCCCCCC
Potency [1]: inactive | Potency [2]: inactive | Potency [3]: inactive | Potency [4]: inactive | outcome [5]: inactive | Potency [6]: inactive | outcome [7]: inactive | outcome [8]: inactive | Potency [9]: inactive | outcome [11]: inactive | Potency [12]: inactive | outcome [13]: inactive | outcome [14]: inactive | outcome [15]: inactive | Potency [16]: inactive | outcome [17]: inactive | Potency [18]: inactive | Potency [19]: inactive | Potency [20]: inactive

CCCCCCCCCCCCCCCCCC(=O)OCC(CC)CCCC (stereo unspecified)
Potency [1]: inactive | Potency [2]: inactive | Potency [3]: inactive | Potency [4]: inactive | outcome [5]: inactive | Potency [6]: inactive | outcome [7]: inactive | outcome [8]: inactive | Potency [9]: inactive | outcome [10]: inactive | outcome [11]: inactive | Potency [12]: inactive | outcome [13]: inactive | outcome [14]: inactive | outcome [15]: inactive | Potency [16]: inactive | outcome [17]: inactive | Potency [18]: inactive
